Hits are enriched below; roughly 0.56% of the tested compounds scored in any of these assays.
EPAC1 antag: antagonists of human EPAC1; O95398; EPAC1 GEF assay, Rap1b-BODIPY-GDP exchange fluorescence; Potency, µM (highest dose often 115 µM), without a hit: at the top dose activity change, negative = inhibition, hits mostly inhibitors; actives 0.14% (n = 360,000); AID 720709;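 also: potency is read from the fitted curve at half-maximal effect; plate controls were vehicle for no effect and positive control for full effect; nearly all actives have a fitted effect of over 50% in size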
EPAC1 ag: agonists of human EPAC1; EPAC1 agonist qHTS, biochemical assay; response scale: 100% = response to 6.5 mM cAMP; AID 720707; actives 0.073% (n = 360,000); Potency, µM (highest dose often 154 µM), inactives show at the top dose activation, hits mostly activators; also: potency is read from the fitted curve at half-maximal effect; nearly all actives have a fitted effect of over 60% in size
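Nucleotide exchange assay: 100 nM EPAC1 with 250 nM Rap1B loaded with BODIPY-GDP and 50 uM GDP, room temperature. Fluorescence (480/540 nm) read every 5 min for 30 min; signal change normalized to 6.5 mM cAMP as full agonist.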
USP1 inh: blocks the human USP1/UAF1 deubiquitinase complex; O94782; recombinant USP1/UAF1, Ub-Rhodamine cleavage fluorescence; Potency, µM (series often up to 57.1 µM), without a hit: at the top dose activity change, negative = inhibition, hits mostly inhibitors; actives 0.23% (n = 390,000); AID 743255; also: potency is read from the fitted curve at half-maximal effect; % is scaled to controls: 0 for no effect and ±100 for the full control effect; nearly all actives have a fitted effect of over 60% in size
Target sequence (O94782 whole entry, looked up): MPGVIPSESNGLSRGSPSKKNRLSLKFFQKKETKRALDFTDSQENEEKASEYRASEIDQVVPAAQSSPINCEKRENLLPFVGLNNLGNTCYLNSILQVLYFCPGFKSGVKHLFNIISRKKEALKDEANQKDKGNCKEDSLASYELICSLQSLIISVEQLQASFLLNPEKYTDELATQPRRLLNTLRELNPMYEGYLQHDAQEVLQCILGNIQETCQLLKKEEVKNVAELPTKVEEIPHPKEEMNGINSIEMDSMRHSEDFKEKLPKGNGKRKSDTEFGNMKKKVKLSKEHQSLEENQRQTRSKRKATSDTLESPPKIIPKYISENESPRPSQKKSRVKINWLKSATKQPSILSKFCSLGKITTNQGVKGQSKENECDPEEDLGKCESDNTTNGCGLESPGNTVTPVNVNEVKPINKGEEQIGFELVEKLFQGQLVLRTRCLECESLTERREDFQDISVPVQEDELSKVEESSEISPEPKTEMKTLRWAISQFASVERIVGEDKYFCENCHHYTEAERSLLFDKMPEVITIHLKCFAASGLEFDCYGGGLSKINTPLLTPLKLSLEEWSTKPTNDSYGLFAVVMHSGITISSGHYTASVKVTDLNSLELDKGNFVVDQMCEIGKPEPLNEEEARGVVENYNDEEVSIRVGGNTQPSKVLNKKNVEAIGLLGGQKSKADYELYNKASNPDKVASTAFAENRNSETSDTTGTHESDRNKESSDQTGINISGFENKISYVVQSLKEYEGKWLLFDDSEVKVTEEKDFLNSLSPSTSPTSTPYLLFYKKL
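USP1/UAF1 complex (1 nM) preincubated 15 min at room temperature with compound, then Ub-Rho substrate (150 nM final) added. Kinetic fluorescence at 480/540 nm over 6 reads at 60 s intervals; 50 mM HEPES pH 7.8, 0.5 mM EDTA, 0.1 mg/ml BSA, 1 mM TCEP, 0.01% Tween-20.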
LDHA block: blocks human lactate dehydrogenase A; P00338; activity change, % (values are at about 110 or 230 µM); actives 0.15% (n = 480,000); purified LDHA, NADH/diaphorase-resazurin fluorescence; active compounds read low; in the data active = activity change below about -30%; inconclusive = mostly about -25% to -30%;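 also: plate controls were DMSO wells for no effect and wells without enzyme for full effect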
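LDH5 2 nM; NADH 0.06 mM, pyruvate 0.2 mM; 200 mM Tris pH 7.4, EDTA, Tween-20; 5 min RT. Detection: diaphorase 0.133 mg/mL + resazurin 37 µM, fluorescence ex540/em590 at 0 and 20 min; normalized to enzyme-free and DMSO wells.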
EPAC2 antag: EPAC2 (human) antagonism; AID 720708; actives 0.18% (n = 360,000); EPAC2 GEF exchange of Rap1B-BODIPY-GDP, fluorescence; Potency, µM (series often up to 114 µM), without a hit: top-dose activity, negative = inhibition, hits mostly inhibitors; also: potency is read from the fitted curve at half-maximal effect; % is scaled to controls: 0 for no effect and ±100 for the full control effect; nearly all actives have a fitted effect of over 45% in size
EPAC2 ag: agonists of human EPAC2 (RAPGEF4) | AID 720711 | actives 0.079% (n = 360,000) | EPAC2 activation, biochemical qHTS; response scale: 100% = 6.5 mM cAMP response | Potency, µM (highest dose often 154 µM), without a hit: at the top dose activation, most hits filed as activators; also: potency is read from the fitted curve at half-maximal effect; nearly all actives have a fitted effect of over 50% in size
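Compounds were added across a concentration range to EPAC2 (100 nM), RAP1B-BODIPY-GDP (250 nM) and GDP (50 uM). After 5 min at room temperature, fluorescence was recorded at 5-min intervals for 30 min.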
* hit, by the source's call; ? = inconclusive; . = no result given; [ ] = dose if it differs, or a comment. Unless noted, calls follow the shape of the dose curve; as a rule, active = well fitted curve in the direction sought with a large enough effect; inconclusive = small, poorly fitted or top-dose-only effect, or another doubt; inactive = no such curve, though single readings can be large; an effect the other way counts as inactive or inconclusive.

SMILES	EPAC1 antag	EPAC1 ag	USP1 inh	LDHA block	EPAC2 antag	EPAC2 ag
Cc1ccc(CCNC(=O)C2CCCN(c3nc(C)nc4onc(C)c34)C2)cc1 (stereo unspecified)	.	.	.	0	.	.
CCCNC(=O)c1cc2ccc(OC)cc2nc1C	.	.	.	-13	.	.
Fc1ccccc1-c1nc(N2CCCC2)c2ccccc2n1	.	.	.	1	.	.
Cc1ccc(Cl)cc1NS(=O)(=O)c1ccc2oc(=O)ccc2c1	-19%	-3%	-6%	-6	?	-6%
CN(C)S(=O)(=O)c1ccc2c(c1)N(CC(=O)N1CCN(c3cccc(Cl)c3)CC1)CCS2	.	.	-26%	-2	.	.
COc1ccc(NC(C)=O)cc1NC(C)C(=O)N(C)Cc1cccc(F)c1 (stereo unspecified)	.	.	.	0	.	.
CCS(=O)(=O)c1ccc2oc(=O)c(/C=C(\O)c3ccc(Cl)cc3)nc2c1	-10%	-4%	0%	8	2%	9%
Cc1nn2c(C(F)F)cc(-c3ccc(F)cc3)nc2c1Br	.	.	.	7	.	.
Cn1ccc2ccc(C(=O)N3CCC(C(N)=O)CC3)cc21	.	.	.	-3	.	.
Cc1cc(=O)oc2c(C)c(OCC(=O)NCCCN(C)C)ccc12	.	.	.	9	.	.
CCN1CCN(C(C(=O)NC2CCCCC2)C2CC2)CC1 (stereo unspecified)	-5%	-3%	.	-2	-5%	4%
Cc1ccc(S(=O)(=O)N2CCCC2C(=O)n2nc(C)c(Sc3ccccc3)c2C)cc1 (stereo unspecified)	.	.	.	-35*	.	.
CCC[C@H]1CC(=O)C=C(c2ccsc2)ON1C(=O)OC(C)(C)C	-10%	-19%	-22%	7	18µM*	9%
Fc1ccc(C2=CC(c3ccco3)n3ncnc3N2)cc1 (stereo unspecified)	7%	0%	?	4	11%	-3%
CCN1CCN(CC(=O)Nc2cc(C)on2)CC1	-6%	8%	-6%	-25	0%	3%
CCN1CCN(Cc2c(O)ccc3c2O/C(=C\C=C\c2ccccc2OC)C3=O)CC1	46%	56µM*	28µM*	-1	89%	?
O=C(CSc1nc2c(sc3ccccc32)c(=O)n1CCCN1CCOCC1)NCC1CCCO1 (stereo unspecified)	-9%	4%	-5%	-1	2%	6%
CCN(CC)C(=O)c1sc2nc(-c3cccs3)cc(-c3cccs3)c2c1N	-6%	5%	?	-8	13%	25%
Cc1ccc(S(=O)(=O)Nc2ccc(Nc3nccn4c(-c5ccc6ccccc6c5)cnc34)cc2)cc1	-6%	-17%	.	-87*	-7%	-4%
CC(C)CNC(=S)NNC(=O)c1ccco1	8%	1%	-9%	4	-5%	-3%
COc1ccc(-c2nc3n(c(=O)c2C#N)CCS3)cc1	?	3%	-23%	-4	-4%	13%
CCNc1ccc(Br)cc(C(=O)/C=C/c2ccc(Cl)cc2)c1=O	12%	10%	32µM*	11	-2%	17%
O=C(O)c1ccc(NC2=C/C(=N/S(=O)(=O)c3ccccc3)c3ccccc3C2=O)cc1	?	-1%	2.8µM*	52	?	2%
O=C(Nc1ccccc1C(=O)Nc1ccc(Br)cn1)c1cccc([N+](=O)[O-])c1	2%	2%	-19%	-1	2%	1%
O=[N+]([O-])c1cc([N+](=O)[O-])c2oc(-c3ccccc3)c(Br)c2c1O	25µM*	6%	?	-68*	20µM*	-7%
SMILES	EPAC1 antag	EPAC1 ag	USP1 inh	LDHA block	EPAC2 antag	EPAC2 ag
Cc1[nH]c2ccccc2c1C1c2ccccc2C(=O)N1CC(=O)NCC(N)=O (stereo unspecified)	.	.	.	-1	.	.
CC1CCC(Nc2ccnc3cc(Cl)ccc23)CC1 (stereo unspecified)	.	.	.	4	.	.
COc1ccc(-c2csc3ncn(-c4ccc(C)cc4)c(=O)c23)cc1OC	-27%	0%	-18%	-3	45µM*	6%
O=C(NCc1cccc(F)c1)c1cccc2c1C(=O)c1ccc(N3CCOCC3)cc1S2(=O)=O	-12%	7%	-28%	-7	-1%	89µM*
O=C(Nc1cc(C(=O)Nc2ccccc2C(=O)O)cc(C(=O)Nc2ccccc2C(=O)O)c1)c1ccccc1	10µM*	3%	?	-17	-12%	12%
CCc1ccc(NC(=O)/C(C#N)=C/c2cc3ccc(C)cc3nc2N2CCOCC2)cc1	7%	-1%	-22%	1	8%	100µM*
C[C@@H](NC(=O)C1(c2ccccc2)CCN(C(=O)OC(C)(C)C)CC1)C(=O)N[C@@H](C(=O)O)c1ccccc1	56µM*	-23%	-1%	-8	?	-6%
Cc1sc(N)c(C(=O)c2ccccc2Cl)c1C	19%	9%	-23%	-6	32µM*	7%
COc1cc(/C=C2\C(=O)ON=C2c2ccccc2)cc(OC)c1OC	16%	-4%	-20%	-36*	1%[57.1 µM]	13%
O=C1NC(=O)C2(N1)c1ccccc1-c1ccccc12	-13%	-2%	-21%	-7	8%	1%
O=C(c1ccc(Cl)cc1)C1C2C(=O)N(c3ccccc3)C(=O)C2C2CCCN21 (stereo unspecified)	-4%	2%	-7%	-4	8%	1%
CC(=O)N1c2ccc(S(=O)(=O)N(C)CC(=O)Nc3ccccc3C)cc2CC1C (stereo unspecified)	?	3%	-1%	0	4%	0%
COc1cc(CN2C(=O)C(C)ON=C2c2ccccc2F)cc(OC)c1 (stereo unspecified)	-3%	-5%	.	-3	32µM*	3%
CCc1nnc(NS(=O)(=O)c2ccc(NC(=S)NC(=O)/C=C/c3ccc(F)cc3)cc2)s1	22µM*	-6%	-12%	-19	-3%	-1%
COc1cc2nc(N3CCNCC3)nc(N)c2cc1OC	?	9%	-25%	0	32µM*	23%
O=C1C=C(NCCc2cc(Br)c(O)c(Br)c2)C(=O)c2ncccc21	50µM*	15%	3.5µM*	37	79µM*	-1%
C/C(CC(=O)Nc1ccc2ccccc2c1)=N\NC(=O)c1cnccn1	55%	40µM*	-3%	4	-6%	-1%
Cc1ccc(Sc2ccc(S(=O)(=O)Nc3ccc(C(=O)O)cc3)cc2)cc1C	71µM*	-6%	-23%	0	?	-3%
Cc1ccc(C(=O)Nc2nc3nc(C)cc(=O)n3[nH]2)cc1	.	.	-14%	-70*	.	.
CCc1c(C)sc2c1CCN(C(=O)Nc1ccccc1Cl)C2c1ccc(OC)cc1 (stereo unspecified)	.	.	?	-5	.	.
CCOC(=O)CNC(=O)c1cccnc1Oc1ccc(Cl)cc1	-4%	4%	-16%	-7	3%	8%
CCN1C/C(=C/c2cccc([N+](=O)[O-])c2)C(=O)/C(=C/c2cccc([N+](=O)[O-])c2)C1	1%	4%	-13%	-3	-3%	-9%

Source: PubChem
